The record followed here is PubChem BioAssay AID651599 (National Center for Advancing Translational Sciences (NCATS), 2012).

Records with an inconclusive call do not appear. Entries that show only a call come without a potency. Calls of active or inactive are those of the source. The call rests on the fitted dose curve; in most records, active means well fitted inhibition curve with a large enough effect; inconclusive means small, poorly fitted or top-dose-only effect; inactive means no such curve, though single readings can be large or run the other way.
Potency means the concentration at half of the fitted maximal effect.

Sequence of Tumor susceptibility gene 101 protein (Homo sapiens) (Q99816 whole entry, looked up, the tested form may be a part): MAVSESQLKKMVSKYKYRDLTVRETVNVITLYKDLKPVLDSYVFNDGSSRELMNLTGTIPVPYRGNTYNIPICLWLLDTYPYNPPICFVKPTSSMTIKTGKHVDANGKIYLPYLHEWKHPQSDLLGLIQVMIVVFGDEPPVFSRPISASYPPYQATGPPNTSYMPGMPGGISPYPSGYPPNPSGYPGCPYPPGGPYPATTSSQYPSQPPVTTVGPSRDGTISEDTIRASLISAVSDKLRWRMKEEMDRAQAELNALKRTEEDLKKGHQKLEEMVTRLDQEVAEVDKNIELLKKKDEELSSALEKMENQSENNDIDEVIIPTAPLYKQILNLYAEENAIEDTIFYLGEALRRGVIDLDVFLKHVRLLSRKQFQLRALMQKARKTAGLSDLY

This assay concerns the target Tumor susceptibility gene 101 protein (Homo sapiens) (UniProt Q99816). Kind of assay: qHTS Assay for Iinhibitors of HIV-1 Budding by Blocking the Interaction of PTAP/TSG101: Hit Validation in TR assay. Conditions: Tsg101 binding domain + Texas Red-labeled PTAP peptide, fluorescence polarization, 20 min; series mostly up to 57.5 µM. The text has this:
Stages of the HIV-1 replication cycle, specifically virus assembly and release, provide underexploited targets for the development of novel antiviral inhibitors. The late stages of HIV-1 replication are mediated by the Gag precursor protein, Pr55Gag. Expression of Pr55Gag is both necessary and sufficient for the production of virus-like particles from Gag-expressing cells. The Gag protein hijacks key host proteins involved in endocytic machinery of the host cell to promote endosomal processing and viral budding. The budding process requires a direct interaction between a […] (PTAP) motif in the p6 domain of Gag and the cellular endosomal sorting protein known as Tsg101. In this way, the Gag PTAP motif promotes the host cells to recruit viral particles to the plasma membrane where the new viral particles are released, effectively turning the host cells into viral factories. A fluorescence anisotropy assay has been developed to quantitatively measure the PTAP-Tsg101 interaction which can be used to screen for inhibitors of this interaction.
This hit validation assay is similar to the primary assay but uses the Texas Red label instead of FITC.
NIH Molecular Libraries Probe Production Network [MLPCN]
NIH Chemical Genomics Center [NCGC]
PI Name: Dr. Eric Freed, NCI
Two uL of the Tsg101 binding domain in buffer (10 mM HEPES pH 7.5; 0.15 M NaCl, 0.01% Tween 20; 3 mM EDTA;0.1 mM TCEP) was dispensed into Greiner black MB 1536-well plates (final concentration 10 uM). Then, 23 nL of compounds or DMSO were delivered to each well using a pin tool. Finally, 2 uL of a TR-labeled peptide containing the PTAP motif (1) in the same buffer was dispensed (50 nM final concentration) and the binding was allowed to proceed for 20 min. at r.t. Fluorescent polarization was determined using TR excitation and polarized emission filters on a Perkin Elmer Viewlux.
Keywords: Tsg101, PTAP, Gag, HIV, fluorescent polarization, MLSMR, MLPCN, NIH Roadmap, qHTS, NCGC
On to `N#CC(C#N)=Cc1ccc(-c2ccccc2F)o1`, for which the Potency result is “inactive”.
In the case of `O=C1NC(=O)N(c2ccc(F)cc2)C(=O)/C1=C/c1ccc2c(c1)CCCN2Cc1ccccc1`, the Potency entry is “inactive”.
Take `CCOC(=O)c1c(/N=C/c2c(O)n(-c3ccccc3F)c(=S)[nH]c2=O)sc2c1CCCC2`: the Potency entry was “inactive”.
Turning to `C=CCN1CCC2(C)c3cc(O)ccc3CC1C2C` (stereo unspecified), the Potency entry was “inactive”.
As for `Nc1cc2nc3ccccc3nc2cc1N`, the Potency entry is “inactive”.
Turning to `CC(C)C[C@H]1C(=O)N2CCC[C@H]2[C@]2(O)O[C@](NC(=O)[C@@H]3C=C4c5cccc6[nH]cc(c56)C[C@H]4N(C)C3)(C(C)C)C(=O)N12`, the Potency result was “inactive”.
For `Cc1cc(N2CCCC2)ccc1C=C(C#N)C#N`, the Potency result was “inactive”.
In the case of `CC1=NCCc2c1[nH]c1cc(O)ccc21`, the Potency entry is “inactive”.
As for `O=c1cc(C(F)(F)F)c2cc3c4c(c2o1)CCCN4CCC3`, the Potency result is “inactive”.
As for `Nc1ccc2nonc2c1[N+](=O)[O-]`, the Potency entry was “inactive”.
Turning to `CCN(CC)C(=O)Cn1cc(C=C2C(=O)N(C)C(=O)N(C)C2=O)c2ccccc21`, the Potency entry is “inactive”.
`Nc1ccc2ccc3cccc[n+]3c2c1`: the Potency was 16.3 µM (active).
With `O=[N+]([O-])c1ccc(NCc2ccccc2)c2nonc12`, the Potency entry is “inactive”.
The same measure for `CCOC(=O)[C@]1(C#N)[C@@H]2C=CC(C(C)=O)=CN2[C@@H](C(N)=O)[C@@H]1c1ccsc1`: “inactive”; for `CN1Cc2c(c(C#N)c(N)n(C)c2=S)CC1(C)C`: “inactive”; for `CCN(CC)c1ccc(N=Cc2c(O)n(-c3ccc(OC)cc3)c(=O)[nH]c2=O)cc1`: “inactive”.
The same measure for `CN1CCN(c2ccc([N+](=O)[O-])c3no[n+]([O-])c23)CC1`: “inactive”.
Consider `CCOC(=O)C1CCCN(c2ccc([N+](=O)[O-])c3nonc23)C1` (stereo unspecified), for which the Potency result was “inactive”.
Turning to `CC(C)C[C@H]1C(=O)N2CCCC2[C@]2(O)O[C@](NC(=O)[C@@H]3C=C4c5cccc6[nH]cc(c56)CC4N(C)C3)(C(C)C)C(=O)N12` (stereo partly specified), the Potency entry is “inactive”.
On to `COc1ccc(N2C(=O)NC(=O)/C(=C\c3cn(C)c4ccccc34)C2=O)cc1`, for which the Potency entry was “inactive”.
For `CN1/C(=C\C=C2C(=O)NC(=S)NC2=O)C(C)(C)c2ccccc21`, the Potency entry is “inactive”.
`N#CCN1CCN(c2ccc(C(F)(F)F)cc2)CC1`: the Potency entry is “inactive”.
As for `COc1cccc2c1C(=O)c1c(O)c3c(c(O)c1C2=O)CC(O)(C(C)=NO)CC3OC1CC(N)C(O)C(C)O1` (stereo unspecified), the Potency result was “inactive”.
Take `CC1=C[C@@H]2c3cccc4[nH]cc(c34)C[C@H]2N(C)C1`: the Potency result was “inactive”.
Turning to `CN1CC=C2C(C#N)=C(N)C(C#N)(C#N)C(c3ccncc3)C2C1` (stereo unspecified), the Potency entry was “inactive”.
Consider `C#CCN1C(=O)S/C(=C\c2ccc(N3CCOCC3)cc2C)C1=O`, for which the Potency entry is “inactive”.
